In PubChem BioAssay:

experiment: growth effects on S. cerevisiae YJM789 – YJM789 clinical isolate, OD600, 24 h, basal, primary screen (AID 1089); details: higher = more signal, called active from +8 up or from −8 down;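 note: growth of clinical yeast isolate S. cerevisiae YJM 789 seeded 1000 cells per well; test concentration not given here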

z-score, inactive:
CC(C)=NO[C@H](C)c1cn([C@H](CO)Cc2ccccc2)nn1 -0.43
CCOC(=O)[C@H](CC(C)C)NC(=O)CCC1CC(OC(=O)NCc2cccc3ccccc23)CC2(CCCC(COC(=O)NCCOc3ccccc3)O2)O1 (stereo partly specified) -0.524
O=C1C[C@@H](O)[C@@H](O)[C@@H]2[C@@H]3C(=O)N(C[C@@H]4CCCO4)C(=O)[C@@H]3CC[C@@H]12 -0.217
CCOC(=O)[C@H](CC(C)C)NC(=O)CCC1CC(OC(=O)NCc2cccc3ccccc23)CC2(CCCC(COC(=O)NCCc3ccc(Cl)cc3)O2)O1 (stereo partly specified) -1.16
CO[C@H]1COC(=O)CC=C[C@@H](C)[C@H](NS(=O)(=O)c2ccc(C)cc2)COC(=O)CCC[C@@H]1C -0.419
CO[C@H]1COC(=O)[C@H](C)NC(=O)CC=C[C@@H](C)[C@H](OC)COC(=O)[C@@H](OCc2ccccc2)C=C[C@@H]1C -0.365
CCCNC(=O)OC[C@H]1O[C@H](CCON=C(C)CCN2CCCc3nc(C)c(C)cc32)C=C[C@@H]1Oc1ccc(OC)cc1 -0.663
C#CCCCON=C1C[C@@H](O)[C@@H](O)[C@@H]2[C@@H]3C(=O)N(CC)C(=O)[C@@H]3CC[C@@H]12 -0.0246
COC(=O)[C@H](C)NC(=O)CCC1CC(OC(=O)NCc2ccc3c(c2)OCO3)CC2(CCCC(COC(=O)NCC3CCCCC3)O2)O1 (stereo partly specified) 0.147
CO[C@H]1COC(=O)CC=C[C@@H](C)[C@H](OC)COC(=O)[C@@H]2CCCN2C(=O)CC=C[C@@H]1C 0.221
CON=C[C@@H](NS(=O)(=O)c1ccc(C)cc1)[C@H](C)C=CCC(=O)OC 0.903
COc1cccc([C@H]2Oc3ccc(OC)cc3C(=NO[C@H](C)c3cn([C@H](CO)Cc4ccccc4)nn3)[C@@H]2O)c1 -1.77
COc1ccc(COC(=O)NN=C2C[C@@H](O)[C@@H](O)[C@@H]3[C@@H]4C(=O)N(c5cccc(Oc6ccccc6)c5)C(=O)[C@@H]4CC[C@@H]23)cc1 1.15
CO[C@@H]1COC(=O)CC=C[C@H](C)[C@H](OC)COC(=O)[C@H](C)NC(=O)CC=C[C@H]1C 0.419
O=C1C[C@@H](O)[C@@H](O)[C@@H]2[C@@H]3C(=O)N(C[C@@H]4CCCO4)C(=O)[C@@H]3CC[C@H]12 0.788
COC(=O)[C@@H]1CC[C@@H](C)[C@H](c2ccc(Br)cc2)N1 0.0156
COC(=O)[C@@H]1CC[C@H](C)[C@@H](c2ccc(C)cc2)N1C(=O)c1ccc(C=NO[C@H](C)c2cn([C@@H]3COC[C@H]3O)nn2)cc1 0.524
Cn1c(=O)n2n(c1=O)[C@H]1[C@H](O)[C@@H]3O[C@@H]3C(=NOCc3ccccc3)[C@H]1CC2 0.409
CCOC(=O)NN=C1C[C@@H](O)[C@@H](O)[C@@H]2[C@@H]3C(=O)N(c4cccc(Oc5ccccc5)c4)C(=O)[C@@H]3CC[C@@H]12 -0.73
COC(=O)[C@H](C)NC(=O)CCC1CC(OC(=O)NCc2cccc3ccccc23)CC2(CCCC(COC(=O)NCC(c3ccccc3)c3ccccc3)O2)O1 (stereo partly specified) -0.797
Cc1ccc(S(=O)(=O)n2c3ccccc3c3nnc(C(=O)c4ccccc4)nc32)cc1 -0.232
COC(=O)C=CCCc1coc(C=CCNC(=O)OC)n1 0.339
CON=C1[C@H]2CCn3c(=O)n(-c4ccccc4)c(=O)n3[C@H]2[C@H](O)[C@@H]2O[C@H]12 -1.57
CC(C)=CCCC(C)=CCON=C1C[C@@H](O)[C@@H](O)[C@@H]2[C@@H]3C(=O)N(C4CCCCC4)C(=O)[C@@H]3CC[C@@H]12 -0.671
O=C1[C@H]2[C@H]3[C@H](O)[C@H](O)CC(=NOC[C@@H](O)COCc4ccco4)[C@H]3CC[C@H]2C(=O)N1C[C@@H]1CCCO1 -0.193
O=C(NN=C1C[C@@H](O)[C@@H](O)[C@@H]2[C@@H]3C(=O)N(C[C@@H]4CCCO4)C(=O)[C@@H]3CC[C@@H]12)OCc1ccccc1 -1.74
COc1ccc(C#C[C@@H]2C=C[C@H](OC(C)=O)[C@@H](COC(C)=O)O2)cc1 -0.551
CC(C)CON=C1C[C@@H](O)[C@@H](O)[C@@H]2[C@@H]3C(=O)N(c4cccc(Oc5ccccc5)c4)C(=O)[C@@H]3CC[C@@H]12 -1.57
CCOC(=O)[C@H](CC(C)C)NC(=O)CCC1CC(OC(=O)NCc2cccc3ccccc23)CC2(CCCC(COC(=O)NCc3cccc(C(F)(F)F)c3)O2)O1 (stereo partly specified) 0.533
C#CCCCON=C1C[C@@H](O)[C@@H](O)[C@@H]2[C@@H]3C(=O)N(Cc4ccccc4)C(=O)[C@@H]3CC[C@@H]12 -0.956
COc1ccc(O[C@H]2C=C[C@@H](c3ccccc3)O[C@@H]2CON=CC[C@@H]2C=C[C@H](OC(C)=O)[C@@H](COC(C)=O)O2)cc1 0.507
CC(C)(C)N1C(=O)[C@H]2[C@H]3[C@H](O)[C@H](O)CC(=O)[C@H]3CC[C@H]2C1=O 0.445
Cc1cc2c(nc1C)CCCCN2CC(C)ON=C[C@@H](C)[C@H](OCc1ccccc1)C(C)C (stereo partly specified) -0.715
C#CCCCON=C1C[C@@H](O)[C@@H](O)[C@@H]2[C@@H]3C(=O)N(CCC(=O)OCC)C(=O)[C@@H]3CC[C@H]12 -1.64
CCOC(=O)[C@H](CC(C)C)NC(=O)CCC1CC(OC(=O)NCc2cccc3ccccc23)CC2(CCCC(COC(=O)NCCOC)O2)O1 (stereo partly specified) -1.43
COc1ccc(COC(=O)NN=C2C[C@@H](O)[C@@H](O)[C@@H]3[C@@H]4C(=O)N(c5ccc(F)cc5F)C(=O)[C@@H]4CC[C@H]23)cc1 0.201
